# The list is not random: actives were taken first. Their share in the collection is about 7%.
# ADAM10 inh: human ADAM10 inhibitors, primary screen, biochemical, QFRET, HTS. recombinant ADAM10, EDANS/DABCYL FRET peptide cleavage, 3 h. actives 0.62% (n = 370,000). inhibition, % at 7 µM. Disintegrin and metalloproteinase domain-containing protein 10 (Homo sapiens), O14672. AID 720582, 2013;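 active = inhibition above a per-campaign cutoff equal to the mean of compounds falling between control-based bounds plus 3 SD, cut at about 20% in these data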;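 also: 0% = DMSO wells while the 100% control is not disclosed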
# Target sequence (O14672 214-748 limits assumed): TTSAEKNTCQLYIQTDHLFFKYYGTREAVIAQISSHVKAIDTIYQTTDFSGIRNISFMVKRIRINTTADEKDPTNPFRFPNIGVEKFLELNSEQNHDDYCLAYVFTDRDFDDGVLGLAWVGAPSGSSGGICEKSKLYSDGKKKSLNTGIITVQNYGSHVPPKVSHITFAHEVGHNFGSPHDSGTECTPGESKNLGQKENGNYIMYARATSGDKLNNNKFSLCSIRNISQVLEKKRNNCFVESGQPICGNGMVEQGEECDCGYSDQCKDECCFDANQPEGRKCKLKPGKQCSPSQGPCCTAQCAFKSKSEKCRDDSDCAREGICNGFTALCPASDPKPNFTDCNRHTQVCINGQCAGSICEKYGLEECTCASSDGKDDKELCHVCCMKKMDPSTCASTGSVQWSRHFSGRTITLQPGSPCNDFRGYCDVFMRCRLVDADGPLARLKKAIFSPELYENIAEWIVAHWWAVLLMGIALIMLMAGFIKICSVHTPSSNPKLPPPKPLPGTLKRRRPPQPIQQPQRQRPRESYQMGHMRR
# rCAG binder: binders of r(CAG) RNA repeats, primary screen, biochemical, fluorescence | r(CAG) RNA repeat, TO-PRO-1 dye displacement fluorescence | inhibition, % at 3 µM | actives 1.3% (n = 370,000) | AID 651821, 2012;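 active = inhibition above the plate cutoff, the mean of all test compounds on that plate plus 3 SD, cut at about 35% in these data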;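 also: 0% = DMSO alone and 100% = 100 µM mitoxantrone as full dye displacement; higher means more dye released from RNA so lower well fluorescence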
# proKLK7 act: proKLK7 zymogen activators, primary screen, biochemical, fluorescence intensity; activation, % at 7 µM; AID 652039, 2013; Kallikrein-7 (Homo sapiens), P49862; purified proKLK7, EDANS-DABCYL substrate fluorescence; 100% is mature enzyme control, 0% vehicle; actives 0.9% (n = 370,000);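 active = activation above the mean of all tested compounds plus 3 SD, computed per campaign excluding outliers beyond control limits, cut at about 13% in these data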
# AHR activator: AHR activators, primary screen, cell-based, luminescence, luciferase reporter, human; Aryl hydrocarbon receptor (Homo sapiens), P35869; AHR-responsive luciferase reporter cells; activation, % at 5 µM; actives 2.5% (n = 320,000); AID 2796, 2010; in the data active = activation above about 47%;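 also: 0% = vehicle wells and 100% = reference agonist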
# NR3A LBD binder: binders of NR3A ligand-binding domain, primary screen, biophysical, differential scanning fluorimetry, uHTS. NR3A LBD differential scanning fluorimetry, Tm shift; 0% = protein alone, 100% = glycine-bound protein. Tm shift relative to glycine control, % at 25 µM. actives 2.5% (n = 340,000);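 active = melting temperature shift of at least 10% of the positive control shift, at one fixed dose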
# ADAM17 inh: ADAM17 inhibitors, primary screen, biochemical, QFRET | recombinant ADAM17, EDANS/DABCYL FRET peptide cleavage | inhibition, % at 6.95 µM | Disintegrin and metalloproteinase domain-containing protein 17 (Homo sapiens), P78536 | actives 0.83% (n = 370,000);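 active = inhibition above the mean of compounds lying between control limits plus 3 SD, set per campaign, cut at about 8.5% in these data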;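 also: 0% = DMSO-only wells as the low control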
# ADAM10 confirm: human ADAM10 inhibitors, confirmation, biochemical, QFRET, triplicate; inhibition, % at 6.95 µM; actives 1% (n = 2,100); shares compounds with ADAM10 inh; ADAM10 QFRET peptide cleavage, EDANS fluorescence;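 active = inhibition above about 20% chosen separately for each screening run, limit read from the data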;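 also: 0% = DMSO wells and 100% = marimastat wells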
# ADAM17 counter: ADAM17 inhibitors, counter-screen for ADAM10 exosite inhibitor project, biochemical, QFRET, high throughput | ADAM17 QFRET peptide cleavage, EDANS fluorescence | actives 0.5% (n = 2,100) | inhibition, % at 6.95 µM | shares compounds with ADAM10 inh;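 active = mean triplicate inhibition above the solvent-only control wells' mean plus 3 SD, cut at about 12% in these data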;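 also: 0% = DMSO wells and 100% = marimastat wells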
# ADAM10 counter: ADAM10 inhibitors, counter-screen for ADAM17 exosite inhibitor project, biochemical, FRET, human ADAM10. actives 47% (n = 2,900). recombinant ADAM10, EDANS/DABCYL FRET peptide cleavage, 3 h. inhibition, % at 6.95 µM. AID 743256, 2014. shares compounds with ADAM17 inh;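 active = mean inhibition over the triplicate runs exceeds the activity threshold set in the earlier primary screen, cut at about 20% in these data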;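 also: 0% = DMSO wells and 100% = marimastat wells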
# ADAM17 confirm: ADAM17 inhibitors, hit retest, confirmation, biochemical, QFRET peptide cleavage; recombinant ADAM17, EDANS/DABCYL QFRET peptide cleavage; shares compounds with ADAM17 inh; AID 743257, 2014; actives 65% (n = 2,900); inhibition, % at 6.95 µM;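 active = mean inhibition across replicates above the hit cutoff set in the primary screen, cut at about 8.5% in these data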;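 also: 0% = DMSO wells and 100% = marimastat wells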
# Numbers without * were called inactive; . = not tested or not shown.
SMILES,ADAM10 inh,rCAG binder,proKLK7 act,AHR activator,NR3A LBD binder,ADAM17 inh,ADAM10 confirm,ADAM17 counter,ADAM10 counter,ADAM17 confirm
Clc1ccccc1Cn1ccc2ccc(-c3ccc4ccn(Cc5ccccc5Cl)c4c3)cc21,-29,16,-1,.,.,-14,.,.,.,.
COc1ccc2c(c1)[C@@]1(NCCc3c1[nH]c1ccc(OC)cc31)C(=O)N2C,7,1,0,.,.,-2,.,.,.,.
O=C(O)c1nn(CCOc2cccc(Br)c2)c(=O)c2ccccc12,21*,3,1,0,-10,11*,1,0,9,6
CC1(C(=O)NCc2ccc(C(F)(F)F)cc2)CCN1Cc1cc2ccccc2o1 (centres undefined),24*,-1,0,.,.,11*,2,0,15,7
CCOC(=O)c1ccc(S(=O)(=O)NCC(c2ccc(N(C)C)cc2)c2c[nH]c3ccccc23)cc1 (centres undefined),26*,14,-1,10,16*,12*,9,3,36*,23*
Cc1ccc(S(=O)(=O)Nc2ccc(NC(=O)Nc3cccc(C(F)(F)F)c3)cc2)cc1,41*,21,0,21,37*,22*,9,3,43*,19*
CC(C)CC1C(=O)N(Cc2cn(CCC3OCCO3)nn2)CCS(=O)(=O)N1Cc1ccc(-c2ccc(F)cc2)cc1 (centres undefined),25*,6,0,.,.,11*,7,3,31*,17*
Cc1cccc(C)c1OCC(=O)N(Cc1ccc(Cl)cc1)C1CCS(=O)(=O)C1 (centres undefined),20*,-4,0,0,-3,9.2*,-2,0,-3,2
O=C(N/N=C/c1cn(Cc2ccccc2)c2ccccc12)c1ccncc1,7,2,0,24,-5,7,.,.,.,.
O=C(NCc1ccco1)C1CCCN(S(=O)(=O)c2cccs2)C1 (centres undefined),3,4,0,.,.,2,.,.,.,.
COc1ccc(C(C)=O)cc1CC1(C)C(=O)Nc2ccc(-c3cccc(C(F)(F)F)c3)cc21 (centres undefined),27*,5,0,.,.,9.8*,9,3,24*,14*
COc1ccc(S(=O)(=O)NC2CCN(C#N)CC2)cc1,-1,.,.,.,.,-1,.,.,.,.
O=C(CSc1nnc(SCc2ccccc2)s1)N/N=C/c1ccc(C(=O)O)cc1,6,22,0,-4,2,-2,.,.,.,.
COc1ccccc1S(=O)(=O)N(C)C[C@@H]1Oc2cc(C#CCC(C)C)ccc2S(=O)(=O)N([C@H](C)CO)C[C@@H]1C,26*,12,0,.,.,11*,8,3,46*,26*
C=CCC[C@H](Cc1ccc(F)cc1)C(=O)OC[C@@H](Cc1c[nH]c2ccccc12)NC(=O)[C@@H](CC=C)CC(=O)N(CCO)Cc1ccccc1,41*,0,0,1,4,15*,12,3,48*,23*
O=C(O)C1CCCN(S(=O)(=O)c2ccc(Br)s2)C1 (centres undefined),-2,2,0,3,1,-5,.,.,.,.
CC(C)c1[nH]nc2c1C(c1ccc3c(c1)OCO3)NC2=O (centres undefined),-5,4,0,.,.,1,.,.,.,.
Cc1cc(NC(=O)CS(=O)(=O)c2cn(Cc3cccc(Br)c3)c3ccccc23)no1,24*,6,0,.,.,10*,3,1,8,8.7*
CC(=O)Nc1sc2c(c1-c1nc3ccccc3s1)CCCNC2,-18,.,.,.,.,-13,.,.,.,.
Cc1cc(C)cc(NS(=O)(=O)c2ccc(NC(=S)NC(=O)c3ccc(Br)o3)cc2)c1,21*,24,2,5,18*,11*,10,4,29*,14*
O/N=C/c1cc(Br)ccc1OCc1cccc(F)c1,28*,6,0,34,-49,11*,4,1,18,9.5*
CC(C)OC(=O)CC1=NC(=O)CS1,-1,6,0,18,0,1,.,.,.,.
C=CCOC(=O)N[C@H](c1ccc2ccccc2c1)[C@H](C)/C=C/CC(=O)OC,-1,1,0,.,.,-3,.,.,.,.
COc1ccc2ccccc2c1C=NNC(=O)CN1CCN(Cc2ccccc2)CC1,-6,0,0,.,.,-2,.,.,.,.
COc1ccc2c(c1)cc(C(=O)O)n2C,-164,0,-1,2,0,-33,.,.,.,.
COc1ccc(Cl)cc1Cn1c(C)c(C(=O)NCc2ccc(F)cc2)sc1=O,27*,5,1,.,.,11*,2,1,12,5
CN(C)CCCNc1oc(/C=C/c2ccccc2)nc1C#N,-50,-3,1,8,0,-13,.,.,.,.
